Experimental data published in PubChem BioAssay (NCATS).
Records with an inconclusive call do not appear. Values without a mark were called inactive. Calls of active or inactive are those of the source. Calls come from the whole dose curve; as a rule, active = well fitted inhibition curve with a large enough effect; inconclusive = small, poorly fitted or top-dose-only effect; inactive = flat fitted curve, though single readings scatter.

Tested on: CRL-7250
Assay: Cytotoxic Profiling of Annotated Libraries Using Quantitative High-Throughput Screening (AID 1296008); note: nearly all actives have a fitted effect of over 60% in size
Details: Five cell lines viability, CellTiter-Glo ATP luminescence, 48-72 h; max response: active compounds read low
In short: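 Cells exposed to compounds for 48 or 72 hr at 37 degrees Celsius. Viability read as ATP-coupled luminescence with CellTiter-Glo after 10 min at room temperature.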
% is set by controls: 0 for no effect and ±100 for the full control effect; potency is the fitted concentration of half-maximal effect.

How did the max response turn out when `O=C(O)C1CN(Cc2ccc(-c3nc4cc(Cc5ccccc5F)ccc4s3)c(F)c2)C1` was run?
The max response was 1.29%.

With `CC[C@]12C=CCN3CC[C@@]4(c5cc([C@@]6(C(=O)OC)C[C@H]7C[C@@H](C(C)(F)F)CN(Cc8c6[nH]c6ccccc86)C7)c(OC)cc5N(C)[C@H]4[C@@](O)(C(=O)OC)[C@@H]1OC(C)=O)[C@@H]32` as the compound, how does the Potency read?
Its Potency is 485 nM (active).

`COc1nc2sc(C(=O)NC3CC3)c(N)c2c(C)c1Cl` was tested. Which max response did it give?
Its max response is -8.27%.

Which max response does the source give for `COC1CC(O[C@H]2CC[C@@]3(C)C(CCC4C3[C@H](OC(C)=O)[C@@H](OC(=O)/C=C/c3ccccc3)[C@]3(C)C(C(C)=O)CC[C@]43O)C2)OC(C)C1OC1CC(OC)C(OC2CC(OC)C(OC3OC(C)C(OC4OC(CO)C(O)C(O)C4O)C(OC)C3O)C(C)O2)C(C)O1` (some centres undefined) here?
The max response was -13.2%.

With `CC(C)=CCC/C(C)=C/CO[C@@H]1O[C@H](CO)[C@@H](OC(=O)/C=C/c2ccc(O)cc2)[C@H](O[C@@H]2O[C@@H](C)[C@H](O)[C@@H](O)[C@H]2O)[C@H]1O` as the compound, how does the max response read?
Its max response is 0.478%.

With `COc1cc(/C=C/C(=O)O[C@H]2[C@H](O)[C@@H](CO)O[C@@]2(CO)O[C@H]2O[C@H](CO)[C@@H](O)[C@H](O)[C@H]2O)ccc1O` as the compound, how does the max response read?
The max response was 3.83%.

For `CC1CCC2(C(=O)O)CCC3(C)C(=CCC4C5(C)CCC(O)C(C)(CO)C5CCC43C)C2C1(C)O` (centres undefined), which max response is on record?
The max response was 0.977%.

Which outcome does the source give for `C=C1C[C@]23C[C@H]1CC[C@H]2[C@]1(C)CCC[C@@](C)(C(=O)O)[C@H]1[C@@H]3C(=O)O` here?
Its outcome is “inactive”.

`OCC(CO[C@@H]1O[C@H](CO)[C@@H](O)[C@H](O)[C@H]1O)c1ccc2c(c1)OCO2` (some centres undefined) was tested. Which max response did it give?
The max response was 0.071%.

Which max response does the source give for `C/C=C/C=C/C(=O)N1CC[C@]23c4ccccc4N[C@H]4N(C)c5cccc6c5[C@@]42CCN([C@H]6C2OC2(C)C)[C@H]13` (some centres undefined) here?
The max response was -2.8%.

For `CC1OC(OC2C(C)OC(OC3C(OC(=O)C45CCC(C)(C)CC4C4=CCC6C7(C)CCC(OC8OC(C(=O)O)C(O)C(O)C8OC8OC(CO)C(O)C(OC9OC(C)C(O)C(O)C9O)C8O)C(C)(CO)C7CCC6(C)C4(C)CC5)OC(CO)C(O)C3O)C(O)C2O)C(O)C(O)C1O` (centres undefined), which max response is on record?
The max response was 3.83%.

`CC(C)=CC/C=C(\C)[C@H]1CC[C@]2(C)[C@@H]1[C@H](O)C[C@@H]1[C@@]3(C)CC[C@H](O)C(C)(C)[C@@H]3[C@@H](O[C@@H]3O[C@H](CO)[C@@H](O)[C@H](O)[C@H]3O)C[C@]12C` was tested. Which max response did it give?
Its max response is 2.02%.

For `CC(C)=CCC(O)/C(C)=C/CO[C@@H]1O[C@H](CO)[C@@H](O)[C@H](O)[C@H]1O` (some centres undefined), which outcome is on record?
The outcome was “inactive”.

For `OC/C=C/c1ccc(O[C@@H]2O[C@H](CO)[C@@H](O)[C@H](O)[C@H]2O)cc1`, which max response is on record?
Its max response is -14.7%.

Which max response does the source give for `CC1(C)CC[C@]2(CO[C@@H]3O[C@H](CO)[C@@H](O)[C@H](O)[C@H]3O)[C@@H](O)C[C@]3(C)C(=CCC4[C@@]5(C)CC[C@H](O[C@@H]6O[C@H](CO[C@@H]7O[C@H](CO[C@@H]8OC[C@@H](O)[C@H](O)[C@H]8O)[C@@H](O)[C@H](O)[C@H]7O)[C@@H](O)[C@H](O)[C@H]6O)C(C)(C)C5CC[C@]43C)[C@@H]2C1` (some centres undefined) here?
The max response was -5.37%.

`CN[C@@H]1[C@H](O[C@H]2[C@H](O[C@@H]3[C@@H](O)[C@H](O)[C@@H](N=C(N)N)[C@H](O)[C@H]3N=C(N)N)O[C@@H](C)[C@]2(O)C=O)O[C@@H](CO)[C@H](O)[C@H]1O` was tested. Which max response did it give?
Its max response is 2.94%.

For `CC(C)C1=CC2C(CC[C@]2(C)O)[C@](C)(O)CC1` (some centres undefined), which max response is on record?
The max response was -11.6%.

With `C[C@@H]1O[C@@H](O[C@H]2[C@H](O)[C@@H](C(=O)O)O[C@@H](O[C@H]3CC[C@@]4(C)C(CC[C@]5(C)C4CC=C4C6CC(C)(C)CC[C@]6(C(=O)O)CC[C@]45C)C3(C)C)[C@@H]2O[C@@H]2OC[C@@H](O)[C@H](O)[C@H]2O)[C@H](O)[C@H](O)[C@H]1O` (some centres undefined) as the compound, how does the max response read?
Its max response is 3.95%.

Which max response does the source give for `CC(=O)OC1C(OC(=O)c2ccccc2)C2C(C)(C)CC(=O)CC2(C)C23CCC(C)(C2)C(O)CC13` (centres undefined) here?
The max response was -5.07%.

With `C=C[C@]1(C)C=C2CCC3C(C)(CCC[C@@]3(C)C(=O)O)C2CC1` (some centres undefined) as the compound, how does the outcome read?
The outcome was “inactive”.

How did the Potency turn out when `Cc1cc(OCc2nnc(SC3CCCC3)n2-c2cccnc2)ccc1-c1ccc(S(C)(=O)=O)cc1` was run?
The Potency was 411 nM (active).

For `CC(C)(O)/C=C/CC(C)(O)C1C(O)CC2(C)C3CCC4C(C)(C)C(=O)CCC4(C)C3CCC12C` (centres undefined), which max response is on record?
The max response was -2.19%.

With `CC(=O)O[C@@H]1c2c3c(cc(O)c2C(=O)O[C@@H]1C)O[C@@]1(C)[C@@H](O)C[C@H]2C(C)(C)C(=O)C=C[C@]2(C)[C@@H]1C3` as the compound, how does the max response read?
The max response was -27.6%.

`Cc1cc(OCc2nc(-c3ccccc3Cl)cs2)ccc1OCC(=O)O` was tested. Which max response did it give?
The max response was -3.46%.

How did the Potency turn out when `Cc1ccc(-c2ccc3ncc4c(c3n2)n(C2CCN(C(=O)[C@H](C)O)CC2)c(=O)n4C)cn1` was run?
The Potency was 146 nM (active).

With `O=C(O)COCCN1CCN([C@H](c2ccccc2)c2ccc(Cl)cc2)CC1` as the compound, how does the max response read?
The max response was 2.26%.

`C=C1CCC2C(C)(C(=O)O)CCCC2(C)C1CC/C(=C\CO)CO` (centres undefined) was tested. Which max response did it give?
Its max response is 0.544%.

`COc1ccc2cc(C(C)C(=O)Oc3ccc(C(N)=S)cc3)ccc2c1` (centres undefined) was tested. Which outcome did it give?
Its outcome is “inactive”.

`CN(C)C1CCN(C(=O)c2ccc(NC(=O)Nc3ccc(-c4nc(N5CCOCC5)nc(N5CCOCC5)n4)cc3)cc2)CC1` was tested. Which Potency did it give?
Its Potency is 16.4 nM (active).

For `CC1(C)CC2C(C1)C(C)(O)C13CC1(COC3=O)C2O` (centres undefined), which max response is on record?
Its max response is -28%.

Which max response does the source give for `O=C1Nc2ccccc2C(O)(c2ccccc2)C1O` (centres undefined) here?
Its max response is 0.0908%.

For `CC(C)(C)c1ccc(S(=O)(=O)Nc2ccc(Cl)cc2C(=O)c2cc[n+]([O-])cc2)cc1`, which max response is on record?
Its max response is -19.6%.

With `C=C1CCCC2(C)CC3(OC)OC(=O)C(C)=C3CC12` (centres undefined) as the compound, how does the max response read?
The max response was 2.37%.

Which max response does the source give for `C[C@@H]1C(=O)O[C@H]2[C@H](O)C34[C@H]5C[C@@H](C(C)(C)C)C36[C@@H](OC(=O)[C@@H]6O)O[C@@]4(C(=O)O5)[C@@]12O` (some centres undefined) here?
Its max response is 3.72%.

For `CC1=CC(=O)CC(C)(C)[C@@]1(O)CC[C@@H](C)O[C@@H]1O[C@H](CO)[C@@H](O)[C@H](O)[C@H]1O`, which max response is on record?
The max response was 0.369%.

How did the max response turn out when `Cc1cccc(S(=O)(=O)N2CCC[C@@H]2CCN2CCC(C)CC2)c1` was run?
The max response was -2.64%.

How did the max response turn out when `O=[N+]([O-])c1cn2c(n1)OCC(OCc1ccc(OC(F)(F)F)cc1)C2` (centres undefined) was run?
The max response was -10.3%.

`O=C(O)Cc1ccc2oc(-c3ccc(NC(=O)/C=C/c4ccc(Br)cc4)c(F)c3)nc2c1` was tested. Which max response did it give?
The max response was 4.13%.

For `Cc1cc(O)cc(O[C@@H]2O[C@H](CO)[C@@H](O)[C@H](O)[C@H]2O)c1`, which outcome is on record?
The outcome was “inactive”.
